From PubChem
Most compounds without a hit are left out; they make up all but 12% or so of the library.
Pf growth 96h = P. falciparum growth inhibition at 96 hours. P. falciparum luciferase reporter growth, 96 h. Potency, µM (series often up to 28.7 µM), inactives show at the highest dose activity change, negative = inhibition, usual class: inhibitors. 6.9% of 320,000 active. AID 504834; further: on the % scale 0 is the no-effect control and ±100 the full control effect
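Plates of compound plus infected erythrocytes (2% hematocrit, 0.05% parasitemia final) incubate 96 hours, 37 C, 5% CO2. Detection reagent added; reduced luminescence from the parasites' luciferase reporter flags inhibition.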
HCV inh = blocks hepatitis C virus; Huh7.5.1 HCVcc-Cre infection, luciferase reporter, 44 h; AID 651820; Potency, µM (top dose mostly 41.8 µM), for the others: at the top dose activity change, negative = inhibition, usual class: inhibitors; 3.4% of 340,000 active; further: on the % scale 0 is the no-effect control and ±100 the full control effect
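A cell-based infection assay in which seeded cells (1,000 per well) receive test compound after 4 h, are inoculated with HCVcc-Cre at approximately 0.5 moi, and are incubated 44 h before luminescence detection.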
SARS PLpro yeast = SARS-CoV PLP inhibition in yeast | 0.19% of 330,000 active | S. cerevisiae expressing SARS-CoV PLpro, growth rescue | Potency, µM (doses to about 32.9 µM), without a hit: at the top dose activity, positive = growth rescue, actives largely listed as activators; calls by dose curve; further: 0% is about no effect; nearly all actives have a fitted effect of over 55% in size
Pf growth 48h = inhibits P. falciparum growth in the first generation, 48 h. 5.9% of 310,000 active. P. falciparum luciferase growth in erythrocytes, 48 h. Potency, µM (doses to about 28.7 µM), without a hit: at the top dose activity change, negative = inhibition, most hits filed as inhibitors; further: on the % scale 0 is the no-effect control and ±100 the full control effect
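In quantitative HTS format, infected erythrocytes bearing luciferase-reporter parasites were treated for a single generation at 37 C. Luminescence after adding detection reagent served as the growth measure.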
NS1 function inh = blocks influenza NS1 protein function. Potency, µM (top dose mostly 46.1 µM), inactives show at the top dose activity, positive = more growth. AID 2326. 0.4% of 270,000 active; calls by dose curve; further: actives are rising curves; nearly all actives have a fitted effect of over 50% in size
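In this qHTS, NS1 from influenza A is expressed in budding yeast, where it slows growth. Cells are switched from glucose to 2% galactose medium (pH 6.0, -URA), treated with compound, and growth recovery is read at OD600.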
AMA1-RON2 inh = inhibitors of Plasmodium falciparum AMA1-RON2 interaction | AlphaScreen AMA1-biotinylated RON2 peptide binding | Potency, µM (highest dose often 58.2 µM), inactives show top-dose activity change, negative = inhibition, most hits filed as inhibitors | 0.2% of 360,000 active;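 further: 0% = vehicle wells and -100% = peptide control; nearly all actives have a fitted effect of over 45% in size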
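AMA1 (3D7) with his tag at 25 nM final met compounds first, then biotinylated RON2 peptide at 25 nM; detection used donor plus acceptor beads, 10 µg/mL apiece, read by AlphaScreen after 30 min at room temperature.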
* hit, by the source's call. Unless noted, the call rests on the fitted dose curve; in most records, active means well fitted curve in the direction sought with a large enough effect; inconclusive means small, poorly fitted or top-dose-only effect, or another doubt; inactive means no such curve, though single readings can be large; an effect the other way counts as inactive or inconclusive. Potency means the concentration at half of the fitted maximal effect.

`COc1ccc(N/N=C/c2c(C(=O)O)ccc3ccccc23)cc1` gave Pf growth 96h 7.38µM*, HCV inh inconclusive, SARS PLpro yeast 4.1%, Pf growth 48h 2.62µM*, NS1 function inh -86.6% and AMA1-RON2 inh 88.2%.
For CCOc1cccc2cc(C(=O)NCc3ccc(OC)cc3)c(=N)oc12 the results were Pf growth 96h 10.4µM*, HCV inh 4.7%, SARS PLpro yeast -1.1%, Pf growth 48h inconclusive, NS1 function inh 12.2% and AMA1-RON2 inh -9.9%.
For CCOc1cccc2cc(C(=O)NCc3cccnc3)c(=O)oc12 the results were Pf growth 96h 2.33µM*, HCV inh -25.4%, SARS PLpro yeast -2.3%, Pf growth 48h 17.6%, NS1 function inh 5.2% and AMA1-RON2 inh -4.6%.
For O=C(Cc1ccc(S(=O)(=O)N2CCOCC2)s1)NCCOc1ccccc1 the results were Pf growth 96h -7.8%, HCV inh 31.3%, SARS PLpro yeast 1.3%, Pf growth 48h 0.8% and AMA1-RON2 inh 19.2%.
Screening COc1cccc(NC(=O)c2cccc(Cl)c2)c1 returned Pf growth 96h 163.1%, HCV inh -18.7%, SARS PLpro yeast 4.6%, Pf growth 48h 94.1% and AMA1-RON2 inh -2.1%.
For O=[N+]([O-])c1ccc(-c2nnc(-c3ccccc3)c(NCCCO)n2)cc1 the results were Pf growth 96h 5.22µM*, HCV inh 7.7%, SARS PLpro yeast 17.7%, Pf growth 48h inconclusive, NS1 function inh 2.4% and AMA1-RON2 inh 1.7%.
`C/C(=N/OCC(=O)Nc1ccc(C)cc1C)c1cccs1` gave HCV inh -5.4%, SARS PLpro yeast -7.0%, Pf growth 48h -27.4%, NS1 function inh -78.2% and AMA1-RON2 inh 1.1%.
CC1(C)Cc2c(sc(NC(=O)C(=O)N3CCOCC3)c2C(N)=O)CO1 was read as Pf growth 96h inconclusive, HCV inh 18.6%, SARS PLpro yeast 2.1%, Pf growth 48h -12.1%, NS1 function inh -5.3% and AMA1-RON2 inh 67.5%.
`CCCCN(C(=O)c1ccc(C)cc1)c1c(N)n(CCC)c(=O)[nH]c1=O` gave Pf growth 96h 5.9%, HCV inh 9.7%, SARS PLpro yeast -3.1%, Pf growth 48h -0.7%, NS1 function inh 4.2% and AMA1-RON2 inh 3.4%.
For Cc1ccc(OCC(=O)OCCN2C(=O)c3ccccc3C2=O)cc1C the results were Pf growth 96h 1.85µM*, HCV inh 25.5%, SARS PLpro yeast -16.6%, Pf growth 48h 9.9%, NS1 function inh -51.2% and AMA1-RON2 inh -0.4%.
`Fc1ccccc1NC(=S)NCc1ccc2c(c1)OCO2` gave Pf growth 96h inconclusive, HCV inh 14.6%, SARS PLpro yeast -22.9%, Pf growth 48h 8.6%, NS1 function inh 7.4% and AMA1-RON2 inh 0.6%.
For Cc1cc([N+](=O)[O-])ccc1NCc1ccc2c(c1)OCCO2 the results were Pf growth 96h inconclusive, HCV inh 10µM*, SARS PLpro yeast -11.5%, Pf growth 48h inconclusive, NS1 function inh -11.5% and AMA1-RON2 inh -19.4%.
`O=C(c1ccccc1)c1ccc(C(=O)N2CCOCC2)cc1` gave Pf growth 96h 17.3%, HCV inh -6.0%, SARS PLpro yeast 1.1%, Pf growth 48h 21.1%, NS1 function inh -5.2% and AMA1-RON2 inh -8.7%.
`Cc1cc(NCc2ccccn2)n2nc(C)c(-c3ccccc3)c2n1` gave Pf growth 96h 2.08µM*, HCV inh 1.58µM*, SARS PLpro yeast -3.4%, Pf growth 48h 1.65µM*, NS1 function inh -35.4% and AMA1-RON2 inh 58.1%.
Screening O=C(c1ccc(Cl)cc1)C1CCCN(Cc2cnn(-c3ccccc3)c2)C1 (configuration not stated) returned Pf growth 96h 28.7%, HCV inh 22.4µM*, SARS PLpro yeast 0.0%, Pf growth 48h -20.1%, NS1 function inh -2.2% and AMA1-RON2 inh inconclusive.
For O=C(N/C(=C/c1ccc(F)cc1)C(=O)N1CCOCC1)c1ccco1 the results were AMA1-RON2 inh -6.6%.
For Cc1ccc(S(=O)(=O)NC2c3cccc4cccc(c34)C2Sc2nc(C)cc(C)n2)cc1 (configuration not stated) the results were Pf growth 96h 8.28µM*, HCV inh inconclusive, SARS PLpro yeast 30.0%, Pf growth 48h 10.4µM*, NS1 function inh -3.3% and AMA1-RON2 inh -5.4%.
Screening Cc1ccc(NC(=O)Cc2nc(COC(=O)c3c(F)cccc3Cl)cs2)cc1 returned HCV inh 8.91µM*, SARS PLpro yeast -14.5% and AMA1-RON2 inh 23.3%.
For CCOC(=O)C1=C(CSCc2ccccc2)NC(=O)NC1c1cc(C)ccc1C (configuration not stated) the results were HCV inh inconclusive, SARS PLpro yeast -1.6%, Pf growth 48h 13.1µM*, NS1 function inh 14.2% and AMA1-RON2 inh -10.0%.
Cc1ccc(C)c(OCCC(=O)OCc2csc(CC(=O)Nc3ccccc3C)n2)c1 was read as Pf growth 96h inconclusive, HCV inh 5.1%, SARS PLpro yeast -0.2%, Pf growth 48h 11.7µM* and AMA1-RON2 inh -13.8%.
For Cc1sc2ncnc(Nc3ccccc3)c2c1C the results were HCV inh inconclusive, SARS PLpro yeast -1.3%, Pf growth 48h 19.2%, NS1 function inh -11.2% and AMA1-RON2 inh 3.2%.
For COc1ccc(CN2C(=O)C(CC(=O)NC3CCCC3)CC(C(=O)N(C)C)=C2C)cc1 (configuration not stated) the results were AMA1-RON2 inh 3.0%.
CC(C)c1ccc(/C=C(\NC(=O)c2ccccc2)C(=O)NCCCN2CCOCC2)cc1 was read as Pf growth 96h 13.6%, HCV inh 3.7%, SARS PLpro yeast 1.8%, Pf growth 48h 0.0%, NS1 function inh 1.7% and AMA1-RON2 inh -4.0%.
For CCN(C(=O)CSc1nc2n[nH]c(C)c2c(=N)n1-c1ccc(Cl)c(C)c1)c1cccc(C)c1 the results were Pf growth 96h 25.6%, HCV inh inconclusive, SARS PLpro yeast 3.0%, Pf growth 48h inconclusive, NS1 function inh 14.5% and AMA1-RON2 inh 1.8%.
C=CCCCCCCCCC(=O)OC was read as Pf growth 96h -0.8% and Pf growth 48h -11.0%.
